Screening data from PubChem.
Sampled rows, rich in hits. Any-hit rate of the full collection: about 19%.
SW480 rerep: induces DNA re-replication in SW480 colon adenocarcinoma cells. SW480 DNA re-replication, Hoechst DNA content imaging, 48 h. Potency, µM (top dose mostly 46.1 µM), for the others: at the top dose re-replication activation, usual class: activators. 340,000 compounds, 1.8% hits. AID 624297; also: potency is read from the fitted curve at half-maximal effect; % of control where 0% means no effect; nearly all actives have a fitted effect of over 55% in size
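Image-based DNA-content assay: after two days of treatment, nuclei were labelled with the DNA dye Hoechst and imaged, and hits were compounds raising the count of nuclei showing high fluorescence intensity.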
TDP1 cell noCPT: qHTS for Inhibitors of human tyrosyl-DNA phosphodiesterase 1 (TDP1): qHTS in cells in absence of CPT; DT40 Tdp1-/- hTDP1 cells, no CPT, ATP luminescence, 48 h; Potency, µM (highest dose often 46.2 µM), without a hit: at the top dose activity change, negative = growth inhibition, hits mostly inhibitors; 420,000 compounds, 15% hits; also: potency is read from the fitted curve at half-maximal effect; % is scaled to controls: 0 for no effect and ±100 for the full control effect; nearly all actives have a fitted effect of over 55% in size
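Cells were dispensed at 400 per well, compounds added by pin tool, plates incubated ≥48 hr at 37 °C, then CellTiter-Glo added for 30 min at room temperature before luminescence reading. Line: DT40 Tdp1-/- complemented with hTDP1; camptothecin omitted.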
MCF10A rerep: inducers of DNA re-replication in MCF 10A breast cells. AID 624296. Potency, µM (titrated, usually from 46.1 µM), for the others: top-dose activity, positive = re-replication, usual class: activators. 350,000 compounds, 2.9% hits. MCF 10A DNA re-replication, Hoechst nuclear intensity, 48 h; also: potency is read from the fitted curve at half-maximal effect; % of control where 0% means no effect; nearly all actives have a fitted effect of over 50% in size
IL-1B inflam inh: blocks inflammasome-driven IL-1 beta release. THP-1 LPS/ATP IL-1B secretion, AlphaLISA, 16 h; stronger effect = lower value. activity change, % at 57.5 µM. 360,000 compounds, 4.7% hits; in the data active = activity change below about -50%; inconclusive = mostly about -30% to -49%; also: % is scaled to controls: 0 for no effect and ±100 for the full control effect
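THP-1 cells pretreated 1 hr with compounds (up to 57.5 uM final), then stimulated with LPS (250 ng/mL final) plus ATP (1.25 mM final); secreted IL-1B measured by AlphaLISA after 16 hr, decreased signal indicating inhibition.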
BCR signal inh: chronic active BCR signaling inhibition | ABC-DLBCL IkBa-CBG/CBR reporter, luminescence ratio, 4 h | Potency, µM (highest dose often 46.1 µM), without a hit: top-dose activity change, negative = inhibition, usual class: inhibitors | 340,000 compounds, 0.05% hits; active = well fitted inhibition curve with a large enough effect in the signal ratio, with a control signal flat, not every such curve was filed as active; inconclusive = small, poorly fitted or top-dose-only effect, or effect the other way, or a change in a side signal; the % refers to the signal ratio;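 also: potency is read from the fitted curve at half-maximal effect; plate controls were basal doxycycline-induced cells for no effect and cells given 10 µM MG132 for full effect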
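Concentration-response series (up to 46 uM) were applied to TMD8 dual-reporter cells for 4 h at 37C with doxycycline. Green/red ratio, after filter-overlap correction, defined %Activity; red signal alone was normalised to basal cells and zero luminescence.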
DT40 TDP1 CPT: DT40-hTDP1 cell growth loss with CPT; chicken DT40 Tdp1-/-;hTDP1 cells + 20 nM CPT, ATP luminescence, 48 h; AID 686979; 420,000 compounds, 12% hits; Potency, µM (titrated, usually from 46.2 µM), for inactives: top-dose activity change, negative = growth inhibition, hits mostly inhibitors; also: potency is read from the fitted curve at half-maximal effect; % is scaled to controls: 0 for no effect and ±100 for the full control effect; nearly all actives have a fitted effect of over 55% in size
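Cell growth measured by CellTiter-Glo luminescence after a minimum 48 h, 37 C compound exposure with 20 nM CPT in Tdp1-knockout DT40 cells stably expressing hTDP1, seeded 400/well; qHTS titration format.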
Starred values were filed as active, the others as inactive; ? = inconclusive; . = not tested or not shown; [ ] = remark or other dose. Unless noted, calls follow the shape of the dose curve; as a rule, active = well fitted curve in the direction sought with a large enough effect; inconclusive = small, poorly fitted or top-dose-only effect, or another doubt; inactive = no such curve, though single readings can be large; an effect the other way counts as inactive or inconclusive.

SMILES	SW480 rerep	TDP1 cell noCPT	MCF10A rerep	IL-1B inflam inh	BCR signal inh	DT40 TDP1 CPT
COc1cccc(N2CCN(C(=O)C3CCN(C(=O)Nc4ccccc4)CC3)CC2)c1	.	-3%	.	1	.	-11%
COC(=O)c1ccc(Cl)cc1NC(=O)N1CC=C(c2c[nH]c3ccccc23)CC1	.	?	.	.	.	15µM*
COc1cccc(C(C(=O)NC2CCCC2)N(C(=O)c2ccco2)c2ccc(-n3cnnn3)c(C)c2)c1OC (centres undefined)	5%	2.9µM*	-3%	-6	-15%	?
COc1ccc(CN(C)c2ncnc3sccc23)c(OC)c1OC	?	21µM*	?	-12	-16%	12µM*
COc1cc(C(=O)NCCOc2cc(C)cc(C)c2)cc(OC)c1OC	7.3µM*	2.9µM*	21µM*	27	?	4.1µM*
COc1cccc(N2CCN(C(=O)CCn3c(=S)[nH]c4cc5c(cc4c3=O)OCO5)CC2)c1	.	.	.	.	16%	.
O=C(NCC(c1ccc2c(c1)OCO2)N1CCN(c2ccccc2F)CC1)c1ccccc1F (centres undefined)	.	15µM*	.	.	.	12µM*
CCOc1cc(CN2CCCC(N3CCN(c4ccc(F)cc4)CC3)C2)ccc1OC (centres undefined)	-47%	?	4.1µM*	-29	-1%	16µM*
C[C@H](NC(=O)N1CCC(Cc2ccccc2)CC1)C(=O)O	0%	-14%	3%	-5	1%	3%
COc1ccc(N2CCN(C(CNC(=O)c3c(F)cccc3F)c3ccc4c(c3)OCO4)CC2)cc1 (centres undefined)	.	16µM*	.	.	.	?
Cc1noc(C)c1COc1cccc(C(=O)Nc2ccc(Br)cc2F)c1	15µM*	6.5µM*	5.8µM*	-1	?	8.2µM*
Cc1cc(N/N=C/c2ccccc2F)nc(NCc2ccccc2)n1	-7%	12µM*	6%	-4	10%	?
Cc1cc(Cl)c(OCCOCCN2CCCCC2)c(Br)c1	10%	?	?	-16	0%	-16%
Cc1nn2c(=O)cc(COC(=O)c3cccc(NC(=O)COc4ccccc4C)c3)nc2s1	.	21µM*	.	.	.	18µM*
Nc1nc2n(n1)C(c1ccc(F)cc1)CC(c1ccc(F)cc1)N2 (centres undefined)	-4%	-16%	1%	3	2%	-31%
CC(=O)C[C@H](O)CC(=O)[C@@H]1OC(=O)CCCCC/C=C/Cc2ccccc21	1%	-3%	1%	-7	-11%	6%
C/C(=N\NC(N)=S)c1ccc2c(c1)OCCO2	-9%	?	0%	3	-19%	-23%
COc1ccc(NC(=O)N(Cc2ccco2)C2CCN(C(C)=O)CC2)c(OC)c1	.	?	.	.	.	0%
CC(=O)CSc1ncnc2sc3c(c12)CCC(C)C3 (centres undefined)	-1%	-19%	-2%	15	1%	-26%
O=C(Nc1ccccc1)N1CCCN(c2nccc(C(F)(F)F)n2)CC1	-10%	?	5%	-5	12%	29µM*
CC(=O)OC1CC[C@@]2(C)C(CC[C@@]3(C)C2CC=C2C4CC(C)(C)CC[C@]4(C)CC[C@@]23C)C1(C)C (some centres undefined)	.	-8%	.	.	.	9%
CC(C)(C)OC(=O)NCCCCCNC(=O)c1[nH]cnc1C(=O)Nc1ccccc1	-16%	15µM*	-6%	-14	?	?
COc1ccc(CN2CCN(Cc3cccn3-c3ncccn3)CC2CCO)c(C)c1C (centres undefined)	5%	9.2µM*	13%	-11	?	?
Cc1ccc(-c2cc(C(F)(F)F)c(C#N)c(SCC(=O)Nc3ccccc3F)n2)cc1	.	-10%	.	.	.	?
C[C@]12c3[nH]c4ccc(Cl)cc4c3CCN1C(=O)[C@@H](CC(=O)NCc1ccco1)C[C@@H]2C(=O)N1CCCCC1	13%	5.8µM*	4%	-55*	?	6.5µM*
SMILES	SW480 rerep	TDP1 cell noCPT	MCF10A rerep	IL-1B inflam inh	BCR signal inh	DT40 TDP1 CPT
COc1ccc(NC(=O)CSc2nc(O)c(C/C=C/c3ccccc3)c(=O)[nH]2)cc1	.	-28%	.	.	.	-2%
Cc1noc(C)c1S(=O)(=O)Nc1ccc2c(c1)C(=O)N([C@H](C)CO)C[C@H](C)[C@@H](CN(C)C(=O)CCCN(C)C)OCCCC[C@@H](C)O2	.	-2%	.	1	.	-1%
OC(c1ccccc1)(c1ccccc1)c1nccc2ccccc12	2%	?	10%	-55*	.	-28%
O=C(c1ccc2ccccc2c1)N1CCN(c2ccc(C(F)(F)F)cn2)CC1	-5%	?	?	4	-2%	-3%
CCCN(CCC)c1nn2c(=O)c(C(=O)NCc3cc(Br)ccc3OC)cnc2s1	.	-29%	.	.	.	-19%
O=C(NCc1ccccc1F)c1ccc(CSc2nc3cccnc3n2Cc2ccccc2)cc1	.	-8%	.	.	.	-2%
CO/C=C\C=C/c1nnn(-c2ccc(Cl)cc2)n1	-698%	23µM*	27%	-14	?	?
CC(Nc1ccccc1N1CCCCC1)C(=O)N1CCc2ccccc21 (centres undefined)	0%	16µM*	0%	-22	1%	?
Cc1cc(CN(C)C(=O)c2cc(COc3ccc(F)cc3Cl)on2)n[nH]1	1%	?	-1%	-24	?	7%
O=C(Nc1ccc(F)cc1)c1cc(S(=O)(=O)N2CCOCC2)cs1	?	?	0%	2	1%	0%
CN(C)CCN(Cc1ccccc1)C(=O)c1[nH]c(C(F)(F)F)nc1-c1ccccc1	.	?	.	4	.	-15%
COc1ccccc1OCCCCNCCO	-1%	-7%	-7%	9	-13%	-1%
CCc1nc2c(OCCn3cccc3)cccn2c1N(C)C(=O)c1ccccc1F	.	?	.	-7	.	?
Cc1nc2c(OCCN3C(=O)c4ccccc4C3=O)cccn2c1N(C)C(=O)CCC1CCCC1	.	7%	.	13	.	4%
O=C(COc1ccc(Cl)cc1Cl)N(c1ccccn1)C1CCCCC1	17%	?	?	-17	-3%	26µM*
CCCCn1c(N)c(N(CC(C)C)C(=O)CSCc2ccc(Cl)c(Cl)c2)c(=O)[nH]c1=O	-1%	-14%	?	-56*	0%	-8%
COc1ccc(C2NC(=O)N(C)C3=C2C(=O)N(c2ccc(F)cc2)C3)cc1 (centres undefined)	.	-28%	.	.	-22%	10%
CCN(CC(=O)Nc1cccc(S(=O)(=O)N2CCCC2)c1)CC(=O)Nc1ccccc1OC	5%	?	25%	1	-9%	-3%
